# From PubChem BioAssay (EPA / NIEHS)
# Inconclusive results are not listed. The source made the active and inactive calls. Rule for the calls: active = hit-call score of the fitted dose curve at least 0.9, where 1 is the maximum; inconclusive = response in the unintended direction; inactive = score below 0.9.
# Assays:
# [1] = target: Tyrosine-protein phosphatase non-receptor type 12 (Homo sapiens) (UniProt Q05209); test: NVS_ENZ_hPTPN12: NovaScreen (NVS) Enzymatic Assay for human Protein Tyrosine Phosphatase Non-receptor Type 12 (PTPN12) (AID 2283204)
# Outline: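 Single-concentration duplicates (25 uM) preceded singleton concentration-response up to 50 uM for chemicals passing threshold. Cell-free recombinant PTPN12 activity was read 1.33 h after dosing via fluorescence after mobility-shift separation; loss of signal versus DMSO.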
# [2] = target: Tyrosine-protein phosphatase non-receptor type 13 (Homo sapiens) (UniProt Q12923); test: NVS_ENZ_hPTPN13: NovaScreen (NVS) Enzymatic Assay for human Protein Tyrosine Phosphatase Non-receptor Type 13 (PTPN13) (AID 2283205)
# Tyrosine-protein phosphatase non-receptor type 13 (Homo sapiens), sequence (Q12923 whole entry, looked up): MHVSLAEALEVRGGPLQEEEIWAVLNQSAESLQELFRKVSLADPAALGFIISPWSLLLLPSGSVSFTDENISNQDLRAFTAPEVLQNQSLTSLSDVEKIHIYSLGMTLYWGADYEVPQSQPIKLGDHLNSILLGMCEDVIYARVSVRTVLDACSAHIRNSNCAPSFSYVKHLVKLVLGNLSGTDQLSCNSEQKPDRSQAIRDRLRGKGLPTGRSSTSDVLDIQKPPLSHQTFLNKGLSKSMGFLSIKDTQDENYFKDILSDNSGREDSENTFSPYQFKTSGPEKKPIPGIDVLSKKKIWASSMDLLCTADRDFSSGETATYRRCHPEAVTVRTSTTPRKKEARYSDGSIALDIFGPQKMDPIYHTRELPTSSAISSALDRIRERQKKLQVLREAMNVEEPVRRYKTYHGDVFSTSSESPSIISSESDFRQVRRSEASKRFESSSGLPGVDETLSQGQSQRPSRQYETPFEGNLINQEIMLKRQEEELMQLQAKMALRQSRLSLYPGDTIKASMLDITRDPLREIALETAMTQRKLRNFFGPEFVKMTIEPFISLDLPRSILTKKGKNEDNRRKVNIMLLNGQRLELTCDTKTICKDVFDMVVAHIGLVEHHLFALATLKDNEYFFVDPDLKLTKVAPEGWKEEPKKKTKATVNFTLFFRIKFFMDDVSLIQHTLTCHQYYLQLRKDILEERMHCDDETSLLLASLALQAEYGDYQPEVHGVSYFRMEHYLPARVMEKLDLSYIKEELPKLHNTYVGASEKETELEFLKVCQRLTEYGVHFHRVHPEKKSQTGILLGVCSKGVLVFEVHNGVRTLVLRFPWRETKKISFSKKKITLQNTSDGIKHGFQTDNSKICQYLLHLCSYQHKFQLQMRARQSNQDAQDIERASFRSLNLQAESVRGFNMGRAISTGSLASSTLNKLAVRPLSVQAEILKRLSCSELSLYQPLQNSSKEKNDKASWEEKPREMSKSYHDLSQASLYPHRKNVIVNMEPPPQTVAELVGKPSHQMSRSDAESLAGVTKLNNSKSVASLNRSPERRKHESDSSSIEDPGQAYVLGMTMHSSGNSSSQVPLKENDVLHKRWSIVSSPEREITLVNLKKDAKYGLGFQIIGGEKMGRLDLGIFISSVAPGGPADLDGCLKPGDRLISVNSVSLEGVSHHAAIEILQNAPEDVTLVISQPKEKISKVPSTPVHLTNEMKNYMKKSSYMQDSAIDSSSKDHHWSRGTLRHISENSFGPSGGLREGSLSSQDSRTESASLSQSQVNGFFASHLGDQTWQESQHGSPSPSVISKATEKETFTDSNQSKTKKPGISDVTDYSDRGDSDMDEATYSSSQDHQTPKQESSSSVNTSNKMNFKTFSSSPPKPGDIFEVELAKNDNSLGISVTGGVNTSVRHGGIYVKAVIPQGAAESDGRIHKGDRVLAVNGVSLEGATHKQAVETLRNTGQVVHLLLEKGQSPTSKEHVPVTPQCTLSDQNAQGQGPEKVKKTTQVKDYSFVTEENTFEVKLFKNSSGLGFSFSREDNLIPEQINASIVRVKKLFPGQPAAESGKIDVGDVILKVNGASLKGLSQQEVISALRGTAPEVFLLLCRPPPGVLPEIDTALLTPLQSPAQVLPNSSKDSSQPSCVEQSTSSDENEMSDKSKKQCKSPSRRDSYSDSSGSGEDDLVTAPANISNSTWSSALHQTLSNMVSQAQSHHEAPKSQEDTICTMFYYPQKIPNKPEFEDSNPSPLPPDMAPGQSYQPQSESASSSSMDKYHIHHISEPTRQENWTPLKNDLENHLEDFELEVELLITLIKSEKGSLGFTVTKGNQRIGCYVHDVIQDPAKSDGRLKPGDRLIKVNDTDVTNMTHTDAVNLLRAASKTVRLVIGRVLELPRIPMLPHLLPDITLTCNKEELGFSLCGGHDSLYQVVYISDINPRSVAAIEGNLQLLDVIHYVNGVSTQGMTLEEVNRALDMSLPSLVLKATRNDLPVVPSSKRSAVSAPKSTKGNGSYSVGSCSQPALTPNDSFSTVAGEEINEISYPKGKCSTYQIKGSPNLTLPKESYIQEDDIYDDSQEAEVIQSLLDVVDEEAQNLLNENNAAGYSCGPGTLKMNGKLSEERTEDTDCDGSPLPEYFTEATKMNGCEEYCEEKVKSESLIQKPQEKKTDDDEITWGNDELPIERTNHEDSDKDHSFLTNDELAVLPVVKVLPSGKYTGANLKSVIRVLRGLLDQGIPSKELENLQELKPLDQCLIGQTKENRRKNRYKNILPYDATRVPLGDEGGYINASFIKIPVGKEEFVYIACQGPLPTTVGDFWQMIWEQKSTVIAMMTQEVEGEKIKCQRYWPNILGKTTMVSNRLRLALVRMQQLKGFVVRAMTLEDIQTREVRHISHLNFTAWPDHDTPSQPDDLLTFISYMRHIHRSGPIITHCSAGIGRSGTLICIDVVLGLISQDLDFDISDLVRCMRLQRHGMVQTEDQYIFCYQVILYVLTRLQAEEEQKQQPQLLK
# Outline: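 Screened first at a single 25 uM in duplicate; compounds passing the threshold (e.g. 30% inhibition) were rerun in concentration series, top 50 uM. Recombinant enzyme, fluorescent substrate, mobility-shift separation, 0.5 h read. Data fitted as inhibition relative to DMSO.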
# [3] = target: human Protein Tyrosine Phosphatase Receptor Type M (PTPRM), PTPRM (gene 5797) (UniProt P28827); test: NVS_ENZ_hPTPRM: NovaScreen (NVS) Enzymatic Assay for human Protein Tyrosine Phosphatase Receptor Type M (PTPRM) (AID 2283215)
# Procedure: (§1) NVS_ENZ_hPTPRM is a biochemical, single-readout assay that uses extracted gene-proteins in a cell-free assay. Measurements were taken 1.33 hours after chemical dosing in a 384-well plate.NVS_ENZ_hPTPRM is one of one assay component(s) measured or calculated from the NVS_ENZ_hPTPRM assay. It is designed to make measurements of enzyme activity, a form of enzyme reporter, as detected with fluorescence intensity signals by Fluorescence and electrophoretic mobility shift technology.Data from the assay component NVS_ENZ_hPTPRM was analyzed into 1 assay endpoint. This assay endpoint, NVS_ENZ_hPTPRM, was analyzed in the positive analysis fitting direction relative to DMSO as the negative control and baseline of activity. Using a type of enzyme reporter, loss-of-signal activity can be used to understand changes in the enzymatic activity as they relate to the gene PTPRM. Furthermore, this assay endpoint can be referred to as a primary readout, because this assay has produced multiple assay endpoints where this one serves a enzymatic activity function. To generalize the intended target to other relatable targets, this assay endpoint is annotated to the phosphatase intended target family, where the subfamily is receptor tyrosine phosphatase. […]
# [4] = target: human Protein Tyrosine Phosphatase Non-receptor Type 6 (PTPN6), PTPN6 (gene 5777) (UniProt P29350); test: NVS_ENZ_hPTPN6: NovaScreen (NVS) Enzymatic Assay for human Protein Tyrosine Phosphatase Non-receptor Type 6 (PTPN6) (AID 2283210)
# human Protein Tyrosine Phosphatase Non-receptor Type 6 (PTPN6), PTPN6 (gene 5777), sequence (P29350 whole entry, looked up): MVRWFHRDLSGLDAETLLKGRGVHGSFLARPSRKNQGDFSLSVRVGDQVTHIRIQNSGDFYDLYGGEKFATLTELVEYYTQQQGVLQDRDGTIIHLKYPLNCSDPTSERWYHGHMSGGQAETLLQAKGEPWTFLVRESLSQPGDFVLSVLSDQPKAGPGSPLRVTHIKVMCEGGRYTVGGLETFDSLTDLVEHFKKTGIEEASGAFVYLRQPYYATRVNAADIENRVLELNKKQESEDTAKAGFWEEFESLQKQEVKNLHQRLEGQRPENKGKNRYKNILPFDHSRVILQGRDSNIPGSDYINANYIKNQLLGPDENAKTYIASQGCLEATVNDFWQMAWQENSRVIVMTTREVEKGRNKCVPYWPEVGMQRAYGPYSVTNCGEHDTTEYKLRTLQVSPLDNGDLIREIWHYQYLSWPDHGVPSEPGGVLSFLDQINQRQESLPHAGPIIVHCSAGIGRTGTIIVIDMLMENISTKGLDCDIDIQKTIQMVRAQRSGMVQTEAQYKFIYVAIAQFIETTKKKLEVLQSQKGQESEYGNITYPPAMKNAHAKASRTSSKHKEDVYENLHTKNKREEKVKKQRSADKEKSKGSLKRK
# Procedure: as §1, with “NVS_ENZ_hPTPN6” for “NVS_ENZ_hPTPRM”, “gene-proteins from SF9” for “gene-proteins”, “plate.NVS_ENZ_hPTPN6” for “plate.NVS_ENZ_hPTPRM”, “NVS_ENZ_hPTPN6,” for “NVS_ENZ_hPTPRM,”, “PTPN6.” for “PTPRM.”, “non-receptor” for “receptor”
# [5] = target: human Protein Tyrosine Phosphatase Receptor Type F (PTPRF), PTPRF (gene 5792) (UniProt P10586); test: NVS_ENZ_hPTPRF: NovaScreen (NVS) Enzymatic Assay for human Protein Tyrosine Phosphatase Receptor Type F (PTPRF) (AID 2283213)
# human Protein Tyrosine Phosphatase Receptor Type F (PTPRF), PTPRF (gene 5792), sequence (P10586 whole entry, looked up): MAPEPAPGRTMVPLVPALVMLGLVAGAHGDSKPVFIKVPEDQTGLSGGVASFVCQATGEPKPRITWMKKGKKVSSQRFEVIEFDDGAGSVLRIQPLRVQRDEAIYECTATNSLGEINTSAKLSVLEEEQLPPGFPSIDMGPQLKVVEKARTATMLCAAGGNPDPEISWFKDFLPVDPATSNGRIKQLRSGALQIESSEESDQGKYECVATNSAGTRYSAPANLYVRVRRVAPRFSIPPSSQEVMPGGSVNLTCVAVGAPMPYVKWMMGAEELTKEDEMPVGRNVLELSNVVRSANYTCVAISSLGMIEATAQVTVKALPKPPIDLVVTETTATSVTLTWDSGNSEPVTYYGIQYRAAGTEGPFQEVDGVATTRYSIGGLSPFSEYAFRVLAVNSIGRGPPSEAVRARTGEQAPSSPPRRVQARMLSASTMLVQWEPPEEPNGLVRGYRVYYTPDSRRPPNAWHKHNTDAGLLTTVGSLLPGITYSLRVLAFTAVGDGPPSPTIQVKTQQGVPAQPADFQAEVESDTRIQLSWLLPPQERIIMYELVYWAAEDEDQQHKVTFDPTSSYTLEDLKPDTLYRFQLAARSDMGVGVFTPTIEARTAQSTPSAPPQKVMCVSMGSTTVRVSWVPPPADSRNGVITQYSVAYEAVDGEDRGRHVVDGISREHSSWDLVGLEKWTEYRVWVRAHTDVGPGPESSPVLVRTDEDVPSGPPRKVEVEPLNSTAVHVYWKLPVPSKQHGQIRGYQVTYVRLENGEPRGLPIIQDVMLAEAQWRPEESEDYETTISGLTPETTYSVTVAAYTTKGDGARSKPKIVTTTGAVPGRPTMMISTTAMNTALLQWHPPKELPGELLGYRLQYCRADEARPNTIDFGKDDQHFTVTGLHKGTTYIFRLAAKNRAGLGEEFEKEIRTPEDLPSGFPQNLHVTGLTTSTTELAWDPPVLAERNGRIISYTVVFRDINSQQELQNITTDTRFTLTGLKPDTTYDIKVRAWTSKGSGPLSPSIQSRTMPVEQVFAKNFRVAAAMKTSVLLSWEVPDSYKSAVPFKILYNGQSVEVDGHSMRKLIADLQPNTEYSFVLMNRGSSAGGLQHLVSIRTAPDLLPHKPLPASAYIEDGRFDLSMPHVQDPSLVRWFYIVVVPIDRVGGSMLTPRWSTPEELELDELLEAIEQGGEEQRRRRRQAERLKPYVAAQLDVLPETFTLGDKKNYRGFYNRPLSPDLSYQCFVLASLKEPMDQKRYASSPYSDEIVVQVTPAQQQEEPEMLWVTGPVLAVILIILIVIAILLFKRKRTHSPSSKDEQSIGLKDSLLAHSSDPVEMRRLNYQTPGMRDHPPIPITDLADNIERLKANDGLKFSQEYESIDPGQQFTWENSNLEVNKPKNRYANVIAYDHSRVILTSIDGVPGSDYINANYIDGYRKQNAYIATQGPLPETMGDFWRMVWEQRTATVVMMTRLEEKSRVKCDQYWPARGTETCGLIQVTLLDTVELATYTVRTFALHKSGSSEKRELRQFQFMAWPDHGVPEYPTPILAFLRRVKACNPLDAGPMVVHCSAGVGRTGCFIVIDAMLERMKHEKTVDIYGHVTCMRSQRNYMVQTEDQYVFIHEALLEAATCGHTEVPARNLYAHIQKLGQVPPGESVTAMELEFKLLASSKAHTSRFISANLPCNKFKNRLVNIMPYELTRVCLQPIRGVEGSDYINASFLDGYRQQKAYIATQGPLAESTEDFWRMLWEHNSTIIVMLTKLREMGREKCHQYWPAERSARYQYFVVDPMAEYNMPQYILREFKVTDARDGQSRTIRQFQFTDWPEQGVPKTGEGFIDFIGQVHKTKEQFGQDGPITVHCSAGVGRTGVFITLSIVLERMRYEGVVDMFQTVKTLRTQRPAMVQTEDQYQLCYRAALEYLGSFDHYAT
# Outline: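 Cell-free fluorescence enzyme assay with recombinant protein and substrate; product separated by electrophoretic mobility shift. Read 1 h after dosing, single 25 uM duplicate screen, then concentration-response up to 50 uM; loss of signal vs DMSO.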
# [6] = target: human Vascular Endothelial Growth Factor Receptor 1 (VEGFR1), FLT1 (gene 2321) (UniProt P17948); test: NVS_ENZ_hVEGFR1: NovaScreen (NVS) Enzymatic Assay for human Vascular Endothelial Growth Factor Receptor 1 (VEGFR1) (AID 2283226)
# Outline: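 Kinase activity of recombinant human VEGFR1 was read by fluorescence after electrophoretic separation of product from substrate, 1 h post-dosing; initial duplicate single-point testing at 25 uM, followed by concentration-series follow-up, with DMSO as baseline.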
structure (smiles),measurement,setting,value
CC/C(=C(/CC)c1ccc(O)cc1)c1ccc(O)cc1,outcome,[1],inactive
CCCCOC(=O)CC(CC(=O)OCCCC)(OC(C)=O)C(=O)OCCCC,outcome,[2],inactive
CCN(CC)C(=O)c1cc(S(=O)(=O)Cc2ccccc2)c(N2CCC(c3ccccc3)CC2)cc1N(CC)CCN(C)C,outcome,[2],inactive
same,outcome,[3],inactive
c1ccc(C[n+]2cccc3ccccc32)cc1,outcome,[4],inactive
Clc1cc(Cl)c2c(c1)N=C1CCCCCN1C2,outcome,[5],inactive
CN1C(=O)N(c2ccccc2Br)Cc2cnc(Nc3ccc4c(c3)OCC(CO)O4)nc21 (stereo not drawn),outcome,[5],inactive
Cc1cc2c(cc1C(F)(F)F)N(C(=O)Nc1ccc(Oc3cccnc3C)nc1)CC2,outcome,[6],inactive
